{
  "source": "PubChem BioAssay (Tox21)",
  "note": "Active and inactive are the calls of the source. A call without a number means that no potency is given here. The call rests on the fitted dose curve. Potency means the concentration at half of the fitted maximal effect.",
  "data": [
    {"target": "Gonadotropin-releasing hormone receptor (Homo sapiens) (UniProt P30968)", "sequence (P30968 whole entry, looked up)": "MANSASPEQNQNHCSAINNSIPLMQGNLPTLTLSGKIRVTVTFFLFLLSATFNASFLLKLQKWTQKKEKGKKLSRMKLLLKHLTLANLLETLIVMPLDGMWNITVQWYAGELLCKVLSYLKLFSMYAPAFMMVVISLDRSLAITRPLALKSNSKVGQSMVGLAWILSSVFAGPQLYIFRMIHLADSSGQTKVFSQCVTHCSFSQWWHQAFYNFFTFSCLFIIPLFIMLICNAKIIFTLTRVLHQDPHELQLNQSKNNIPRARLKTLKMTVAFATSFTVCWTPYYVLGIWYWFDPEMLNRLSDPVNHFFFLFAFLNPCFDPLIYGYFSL", "test": "Human gonadotropin-releasing hormone receptor (GnRHR) small molecule agonists, calcium flux assay in GnRHR-HEK293 cells (AID 1920063); further: nearly all actives have a fitted effect of over 35% in size", "settings": "calcium flux fluorescence, agonist mode; series mostly up to 57.6 µM", "how_it_was_run": "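Compounds dissolved in DMSO are pin-transferred onto dye-loaded GnRHR-HEK293 cells, which were seeded 18 h before at 37 C/5% CO2. Calcium signal is read as fluorescence intensity at 1 s intervals for 3 min.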", "values": [
      {"smiles": "O=c1cc(-c2ccccc2)oc2ccccc12", "Potency": "inactive"},
      {"smiles": "O=C(O)c1cc2ccccc2cc1O", "Potency": "inactive"},
      {"smiles": "CS(=O)(=O)c1ccc(Cl)cc1", "Potency": "inactive"},
      {"smiles": "S=C(NC1CCCCC1)NC1CCCCC1", "Potency": "inactive"},
      {"smiles": "O=C(O)CCCCCCCCCCCC(=O)O", "Potency": "inactive"},
      {"smiles": "N[C@H](Cc1c[nH]c2ccccc12)C(=O)O", "Potency": "inactive"},
      {"smiles": "CC[C@H](c1ccc(O)cc1)[C@@H](CC)c1ccc(O)cc1", "Potency": "inactive"},
      {"smiles": "C=CC(C)(O)CCC=C(C)C", "note": "(centres undefined)", "Potency": "inactive"},
      {"smiles": "O=[N+]([O-])c1ccc2nc[nH]c2c1", "Potency": "inactive"},
      {"smiles": "CC(C)(c1cc(Br)c(O)c(Br)c1)c1cc(Br)c(O)c(Br)c1", "Potency": "inactive"},
      {"smiles": "BrC1CCC(Br)C(Br)CCC(Br)C(Br)CCC1Br", "note": "(centres undefined)", "Potency": "inactive"},
      {"smiles": "COC(=O)Nc1nc2ccc(Sc3ccccc3)cc2[nH]1", "Potency": "inactive"},
      {"smiles": "CCN(CC)c1ccc2c(C)cc(=O)oc2c1", "Potency": "inactive"},
      {"smiles": "CC(=O)OCc1ccccc1", "Potency": "inactive"},
      {"smiles": "c1ccc2c(c1)-c1cccc3c1c-2cc1ccccc13", "Potency": "inactive"},
      {"smiles": "OCC(CO)(CO)CO", "Potency": "inactive"},
      {"smiles": "CN1Cc2c(N)cccc2C(c2ccccc2)C1", "note": "(centres undefined)", "Potency": "inactive"},
      {"smiles": "CCCc1ccc(O)cc1", "Potency": "inactive"},
      {"smiles": "Cc1cccnc1", "Potency": "inactive"},
      {"smiles": "CCC(C)c1ccccc1O", "note": "(centres undefined)", "Potency": "inactive"},
      {"smiles": "CC1=CC[C@@H]2C[C@H]1C2(C)C", "activity change": "0.0518% [at 11.8 µM, hits give high values] (inactive)"},
      {"smiles": "OC1CCCC1", "Potency": "inactive"},
      {"smiles": "NS(=O)(=O)c1ccc(N2CCCCS2(=O)=O)cc1", "Potency": "inactive"},
      {"smiles": "N[C@@H](Cc1c[nH]c2ccccc12)C(=O)O", "Potency": "inactive"},
      {"smiles": "CCCCCCCO", "Potency": "inactive"},
      {"smiles": "N[C@@H](Cc1c[nH]c2ccc(O)cc12)C(=O)O", "Potency": "inactive"},
      {"smiles": "CO[C@H]1C=CO[C@@]2(C)Oc3c(C)c(O)c4c(O)c(c(/C=N/N5CCN(C)CC5)c(O)c4c3C2=O)NC(=O)/C(C)=C\\C=C[C@H](C)[C@H](O)[C@@H](C)[C@@H](O)[C@@H](C)[C@H](OC(C)=O)[C@@H]1C", "Potency": "inactive"},
      {"smiles": "CC(COCC(C)OC(=O)c1ccccc1)OC(=O)c1ccccc1", "note": "(centres undefined)", "Potency": "inactive"},
      {"smiles": "O=C(O)/C=C/c1ccccc1", "Potency": "inactive"},
      {"smiles": "CCCCCOC(C)=O", "Potency": "inactive"},
      {"smiles": "CC(=O)OC1CC(C)OC(C)O1", "note": "(centres undefined)", "Potency": "inactive"},
      {"smiles": "COc1ccc(COC(C)=O)cc1", "Potency": "inactive"},
      {"smiles": "CCCCCCCCCCCCOCCO", "Potency": "inactive"},
      {"smiles": "NC[C@H](O)c1ccc(O)c(O)c1", "Potency": "19 µM (active)"},
      {"smiles": "Cc1ccc(C(C)C)cc1O", "Potency": "inactive"},
      {"smiles": "Nc1ccc(S(=O)(=O)Nc2ccc(Cl)nn2)cc1", "Potency": "inactive"},
      {"smiles": "CC(C)(C)c1cc(Cc2cc(C(C)(C)C)c(O)c(C(C)(C)C)c2)cc(C(C)(C)C)c1O", "Potency": "inactive"},
      {"smiles": "CCCCOCCOCCOC(=O)CCCCC(=O)OCCOCCOCCCC", "Potency": "inactive"},
      {"smiles": "O=C(O)Cc1cccc(-c2cc(CCCCCCc3ccc(O[C@H]4O[C@H](CO)[C@@H](O)[C@H](O)[C@@H]4O)c(-c4cccc(CC(=O)O)c4)c3)ccc2O[C@H]2O[C@H](CO)[C@@H](O)[C@H](O)[C@@H]2O)c1", "activity change": "-0.17% [at 0.217 µM, hits give high values] (inactive)"}
    ]}
  ]
}
